The values below come from publication PMC13541613, “GHT-SELEX demonstrates unexpectedly high intrinsic sequence specificity and complex DNA binding of many human transcription factors”.

What all share (assay): HT-SELEX; 20 mM HEPES pH 7, 140 mM KCl, 5 mM NaCl, 1 mM K2HPO4, 2 mM MgSO4, 100 uM EGTA, ZnSO4, 0.1% Tween20; room temperature, 1 h; high values mean tight binding
Holding throughout (settings): protein: ivt; tags: eGFP (N-terminal); dsDNA, one strand shown

One assay deals with ZNF721 full-length (Homo sapiens, UniProt Q8TF20-2 1-923). In a few lines: (§1)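 Tagged transcription factor, expressed in HEK293 lysate or cell-free extract as a full-length protein or DNA-binding-domain fragment, was held on beads. It bound a randomized 40-base DNA library during 1 h at room temperature in low-stringency HEPES/KCl buffer with Tween20. Eluted DNA went through successive PCR cycles and Illumina sequencing of ~3 million 60 bp reads per sample. A higher relative k-mer count in the selected reads denotes tighter binding.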
Chain of ZNF721 full-length (Q8TF20 other isoform, or with tags, fused parts or gaps): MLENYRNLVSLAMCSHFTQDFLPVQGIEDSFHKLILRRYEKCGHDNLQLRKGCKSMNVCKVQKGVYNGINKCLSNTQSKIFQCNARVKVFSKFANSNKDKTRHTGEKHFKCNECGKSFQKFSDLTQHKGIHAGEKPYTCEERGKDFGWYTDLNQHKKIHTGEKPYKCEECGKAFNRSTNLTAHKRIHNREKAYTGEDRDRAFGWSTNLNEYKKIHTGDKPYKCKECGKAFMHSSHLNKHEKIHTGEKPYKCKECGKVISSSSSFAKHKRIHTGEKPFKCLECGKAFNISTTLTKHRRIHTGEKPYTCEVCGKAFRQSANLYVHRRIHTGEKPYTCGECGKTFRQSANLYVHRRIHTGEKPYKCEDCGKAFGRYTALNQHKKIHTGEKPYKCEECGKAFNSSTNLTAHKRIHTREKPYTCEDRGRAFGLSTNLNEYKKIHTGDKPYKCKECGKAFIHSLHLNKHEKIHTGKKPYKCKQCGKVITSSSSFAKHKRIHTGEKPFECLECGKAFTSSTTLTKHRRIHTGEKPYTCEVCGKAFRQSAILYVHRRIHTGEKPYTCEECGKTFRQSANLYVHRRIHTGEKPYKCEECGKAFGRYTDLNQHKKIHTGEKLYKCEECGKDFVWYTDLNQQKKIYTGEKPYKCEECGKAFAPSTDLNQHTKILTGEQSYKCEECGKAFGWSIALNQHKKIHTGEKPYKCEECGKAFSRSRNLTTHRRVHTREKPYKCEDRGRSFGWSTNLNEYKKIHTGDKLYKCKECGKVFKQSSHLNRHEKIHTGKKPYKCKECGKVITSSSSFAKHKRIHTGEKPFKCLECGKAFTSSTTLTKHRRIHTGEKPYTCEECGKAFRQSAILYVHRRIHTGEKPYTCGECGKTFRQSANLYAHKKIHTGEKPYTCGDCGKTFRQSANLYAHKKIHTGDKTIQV

The next assay addresses ZNF721 DBD1 (Homo sapiens, UniProt Q8TF20-2 29-461). In a few lines: as §1
For the next assay, the target named is ZNF721 DBD2 (Homo sapiens, UniProt Q8TF20-2 395-923). In a few lines: as §1
Chain of ZNF721 DBD2 (Q8TF20 383-911): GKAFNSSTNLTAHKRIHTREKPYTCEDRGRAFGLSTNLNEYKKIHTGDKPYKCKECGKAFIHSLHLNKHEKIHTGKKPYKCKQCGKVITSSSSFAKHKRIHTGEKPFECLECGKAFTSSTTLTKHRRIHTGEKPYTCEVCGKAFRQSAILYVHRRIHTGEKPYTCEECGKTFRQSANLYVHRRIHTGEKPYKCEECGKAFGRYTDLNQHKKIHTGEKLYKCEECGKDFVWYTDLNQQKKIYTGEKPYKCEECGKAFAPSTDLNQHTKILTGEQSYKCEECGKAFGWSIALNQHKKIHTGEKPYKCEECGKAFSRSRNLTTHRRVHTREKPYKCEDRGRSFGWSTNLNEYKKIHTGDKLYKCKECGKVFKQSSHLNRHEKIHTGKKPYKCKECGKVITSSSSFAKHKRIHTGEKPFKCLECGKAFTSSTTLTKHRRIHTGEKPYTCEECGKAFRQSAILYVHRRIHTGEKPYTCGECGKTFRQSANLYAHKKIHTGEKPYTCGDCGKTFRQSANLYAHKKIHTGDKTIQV

Chain of ZNF721 DBD1 (Q8TF20 17-449): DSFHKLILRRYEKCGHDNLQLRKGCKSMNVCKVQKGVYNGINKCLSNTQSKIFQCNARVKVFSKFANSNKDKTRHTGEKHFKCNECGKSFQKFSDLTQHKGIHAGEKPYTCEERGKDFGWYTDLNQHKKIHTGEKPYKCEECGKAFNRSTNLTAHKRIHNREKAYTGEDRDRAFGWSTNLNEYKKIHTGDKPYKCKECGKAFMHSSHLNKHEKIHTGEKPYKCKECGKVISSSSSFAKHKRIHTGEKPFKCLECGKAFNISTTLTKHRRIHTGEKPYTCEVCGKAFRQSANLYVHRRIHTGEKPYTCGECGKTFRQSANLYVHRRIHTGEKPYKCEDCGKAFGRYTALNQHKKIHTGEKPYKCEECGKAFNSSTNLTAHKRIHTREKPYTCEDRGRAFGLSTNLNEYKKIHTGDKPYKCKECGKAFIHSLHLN

With CCCGCCCCCC, the binding signal with ZNF721 full-length is 0.264 relative 10-mer count; in the assay with ZNF721 DBD1, 0.00982 relative 10-mer count; in the assay with ZNF721 DBD2, 0.0018 relative 10-mer count.
With CACCAACCCC, the values for the binding signal in the assay with ZNF721 full-length, in the assay with ZNF721 DBD1 and with ZNF721 DBD2 were 0.123 relative 10-mer count, 0.00404 relative 10-mer count and 0.00407 relative 10-mer count, respectively.
For CCTCCCCGCC the same measures were 0.138 relative 10-mer count, 0.00697 relative 10-mer count and 0.00923 relative 10-mer count.
For CTCCCGCCCC the same measures were 0.136 relative 10-mer count, 0.00596 relative 10-mer count and 0.00192 relative 10-mer count.
For CCACCGTCCC the same measures were 0.112 relative 10-mer count, 0.00491 relative 10-mer count and 0.00467 relative 10-mer count.
Take CCCCGCCACC: the binding signal with ZNF721 full-length came to 0.266 relative 10-mer count; with ZNF721 DBD1 it was 0.0105 relative 10-mer count; in the assay with ZNF721 DBD2, 0.00336 relative 10-mer count.
For CCCCCACTCC the same measures were 0.14 relative 10-mer count, 0.00665 relative 10-mer count and 0.00288 relative 10-mer count.
For CCGCCCCCCA the same measures were 0.141 relative 10-mer count, 0.0066 relative 10-mer count and 0.00252 relative 10-mer count.
For CCACCGCCCC the same measures were 0.256 relative 10-mer count, 0.0117 relative 10-mer count and 0.00455 relative 10-mer count.
On to CACCTCCCCC, for which the binding signal with ZNF721 full-length is 0.188 relative 10-mer count; with ZNF721 DBD1, 0.00798 relative 10-mer count; with ZNF721 DBD2 it was 0.00443 relative 10-mer count.
As for ACCCCACCTC, the binding signal with ZNF721 full-length stood at 0.104 relative 10-mer count; in the assay with ZNF721 DBD1, 0.00527 relative 10-mer count; with ZNF721 DBD2 it was 0.0024 relative 10-mer count.
For CCCCCCCACA the same measures were 0.124 relative 10-mer count, 0.00491 relative 10-mer count and 0.00743 relative 10-mer count.
Take CACCCCACCG: the binding signal with ZNF721 full-length is 0.124 relative 10-mer count; with ZNF721 DBD1 it was 0.00459 relative 10-mer count; in the assay with ZNF721 DBD2, 0.00372 relative 10-mer count.
For ACCCACCCCT the same measures were 0.134 relative 10-mer count, 0.00541 relative 10-mer count and 0.00324 relative 10-mer count.
For CCCCGCCGCC the same measures were 0.175 relative 10-mer count, 0.00541 relative 10-mer count and 0.0012 relative 10-mer count.
For TCCCCCACCA the same measures were 0.114 relative 10-mer count, 0.00527 relative 10-mer count and 0.00407 relative 10-mer count.
Turning to CCCGCCACCC, the binding signal in the assay with ZNF721 full-length was found to be 0.304 relative 10-mer count; in the assay with ZNF721 DBD1 it was 0.0125 relative 10-mer count; with ZNF721 DBD2, 0.00252 relative 10-mer count.
As to AACAAAAAAA, the binding signal is 0.116 relative 10-mer count with ZNF721 full-length, 0.0078 relative 10-mer count in the assay with ZNF721 DBD1 and 0.069 relative 10-mer count in the assay with ZNF721 DBD2.
For CACCGCCCCC the same measures were 0.171 relative 10-mer count, 0.00803 relative 10-mer count and 0.003 relative 10-mer count.
CCGCCACCCA: the binding signal worked out at 0.107 relative 10-mer count with ZNF721 full-length, 0.00523 relative 10-mer count with ZNF721 DBD1 and 0.00276 relative 10-mer count with ZNF721 DBD2.
For AAGCTGCACC the same measures were 0.143 relative 10-mer count, 0.0827 relative 10-mer count and 0.0024 relative 10-mer count.
Turning to CCACCCCAAC, the binding signal in the assay with ZNF721 full-length was 0.162 relative 10-mer count; with ZNF721 DBD1, 0.00601 relative 10-mer count; with ZNF721 DBD2, 0.00659 relative 10-mer count.
For CAGCATCCCC the same measures were 0.143 relative 10-mer count, 0.00165 relative 10-mer count and 0.154 relative 10-mer count.
CCCTCCCGCC: the binding signal with ZNF721 full-length is 0.161 relative 10-mer count; with ZNF721 DBD1 it was 0.00716 relative 10-mer count; with ZNF721 DBD2, 0.00503 relative 10-mer count.
With CCGACCCCCC, the binding signal amounted to 0.153 relative 10-mer count with ZNF721 full-length, 0.00541 relative 10-mer count in the assay with ZNF721 DBD1 and 0.00108 relative 10-mer count with ZNF721 DBD2.
For CACACCACCC the same measures were 0.142 relative 10-mer count, 0.00573 relative 10-mer count and 0.00527 relative 10-mer count.
For CCGCCCCACC the same measures were 0.257 relative 10-mer count, 0.00894 relative 10-mer count and 0.00407 relative 10-mer count.
